Measurements as given in PubChem BioAssay (NCATS).
Inconclusive results are not listed. Activity calls are given as the source filed them. The call rests on the fitted dose curve; in most records, active means well fitted cell-killing curve with a large enough effect; inconclusive means small, poorly fitted or top-dose-only effect, or effect the other way; inactive means flat fitted curve, though single readings scatter.

How the values were obtained:
Assay in all cases: Primary qHTS to identify gynecologic anti-cancer compounds using libraries of approved drugs and bioactive compounds (AID 1345084); further: nearly all actives have a fitted effect of over 55% in size
C33A = settings: Gynecologic cancer cell panel viability, ATPlite luminescence, 48 h; series mostly up to 57.5 µM
Procedure, shortened: (§1)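 Measured: luminescence after ATPlite addition (15 min, RT). Exposure: 48 h, 37 C, 5% CO2.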

CAOV3 = settings: Gynecologic cancer cell panel viability, ATPlite luminescence, 48 h; series mostly up to 57.5 µM
Procedure, shortened: as §1

CASKI = settings: Gynecologic cancer cell panel viability, ATPlite luminescence, 48 h; series mostly up to 57.5 µM
Procedure, shortened: as §1

Es-2 = settings: Gynecologic cancer cell panel viability, ATPlite luminescence, 48 h; series mostly up to 57.5 µM
Procedure, shortened: as §1

HeLa = settings: Gynecologic cancer cell panel viability, ATPlite luminescence, 48 h; series mostly up to 57.5 µM
Procedure, shortened: as §1

Hek293T = settings: Gynecologic cancer cell panel viability, ATPlite luminescence, 48 h, control line for the selectivity index; series mostly up to 57.5 µM
Procedure, shortened: as §1

JEG-3 = settings: Gynecologic cancer cell panel viability, ATPlite luminescence, 48 h; series mostly up to 57.5 µM
Procedure, shortened: as §1

OV90 = settings: Gynecologic cancer cell panel viability, ATPlite luminescence, 48 h; series mostly up to 57.5 µM
Procedure, shortened: as §1

PA-1 = settings: Gynecologic cancer cell panel viability, ATPlite luminescence, 48 h; series mostly up to 57.5 µM
Procedure, shortened: as §1

SKOV3 = settings: Gynecologic cancer cell panel viability, ATPlite luminescence, 48 h; series mostly up to 57.5 µM
Procedure, shortened: as §1

Tov-21-G = settings: Gynecologic cancer cell panel viability, ATPlite luminescence, 48 h; series mostly up to 57.5 µM
Procedure, shortened: as §1

Tov112D = settings: Gynecologic cancer cell panel viability, ATPlite luminescence, 48 h; series mostly up to 57.5 µM
Procedure, shortened: as §1

Measured: Potency

C[C@]12C=C[C@@]3(CCC4[C@](C)(CO)CCC[C@@]4(C)C3CC1)C2 (stereo partly specified)
inactive: all assays above

O=C(O)C(O[C@@H]1O[C@H](CO[C@@H]2O[C@H](CO)[C@@H](O)[C@H](O)[C@H]2O)[C@@H](O)[C@H](O)[C@H]1O)c1ccccc1 (stereo partly specified)
inactive: all assays above

CC1CCC2(C(=O)O)CCC3(C)C(=CCC4C5(C)CCC(O)C(C)(CO)C5CCC43C)C2C1(C)O (stereo unspecified)
inactive: all assays above

COC(=O)CC(C)(O)CC(=O)OCc1ccc(O[C@@H]2O[C@H](CO)[C@@H](O)[C@H](O)[C@H]2O)cc1 (stereo partly specified)
inactive: all assays above

C=C[C@]1(C)C=C2CCC3C(C)(CCC[C@@]3(C)C(=O)O)C2CC1 (stereo partly specified)
inactive: all assays above

CC(C)(O[C@@H]1O[C@H](CO)[C@@H](O)[C@H](O)[C@H]1O)C(OC(=O)/C=C\c1ccc(O)cc1)C(=O)OCc1ccc(O[C@@H]2O[C@H](CO)[C@@H](O)[C@H](O)[C@H]2O)cc1 (stereo partly specified)
inactive: all assays above

CC(C(O)/C=C/C(C)(C)O)C1CCC2(C)C3C(=O)C=C4C(CCC(O)C4(C)C)C3(C)CCC12C (stereo unspecified)
inactive: all assays above

NC1CCCCN(c2c(F)cc3c(=O)c(C(=O)O)cn(C4CC4)c3c2Cl)C1 (stereo unspecified)
inactive: all assays above

COc1cc(C(=O)OC[C@@]2(O)CO[C@@H](O[C@H]3[C@H](Oc4ccc(C(=O)O)cc4OC)O[C@H](CO)[C@@H](O)[C@@H]3O)[C@@H]2O)ccc1O
inactive: all assays above

CC(C)O[C@@H]1O[C@H](CO)[C@@H](O)[C@H](O)[C@H]1O
inactive: all assays above

CCCC(=O)NCCc1csc(-c2ccc(Cl)cc2)n1
inactive: all assays above

C=C1CCC2C(C)(C)C(O)CCC2(C)C1CCC(C)CCO (stereo unspecified)
inactive: all assays above

CN(C)CCn1cc(S(=O)(=O)c2cccc(F)c2)c2cccnc21
inactive: all assays above
